A number with no mark means an inactive call. No stated cut-off is given here; in the data, active means potency below about 10 µM; inactive means the rest. Where only a bound is given, the exact number is not on record here.
Potency means the concentration at half of the fitted maximal effect.

Chain of Lysosomal acid glucosylceramidase (Homo sapiens) (P04062 whole entry, looked up): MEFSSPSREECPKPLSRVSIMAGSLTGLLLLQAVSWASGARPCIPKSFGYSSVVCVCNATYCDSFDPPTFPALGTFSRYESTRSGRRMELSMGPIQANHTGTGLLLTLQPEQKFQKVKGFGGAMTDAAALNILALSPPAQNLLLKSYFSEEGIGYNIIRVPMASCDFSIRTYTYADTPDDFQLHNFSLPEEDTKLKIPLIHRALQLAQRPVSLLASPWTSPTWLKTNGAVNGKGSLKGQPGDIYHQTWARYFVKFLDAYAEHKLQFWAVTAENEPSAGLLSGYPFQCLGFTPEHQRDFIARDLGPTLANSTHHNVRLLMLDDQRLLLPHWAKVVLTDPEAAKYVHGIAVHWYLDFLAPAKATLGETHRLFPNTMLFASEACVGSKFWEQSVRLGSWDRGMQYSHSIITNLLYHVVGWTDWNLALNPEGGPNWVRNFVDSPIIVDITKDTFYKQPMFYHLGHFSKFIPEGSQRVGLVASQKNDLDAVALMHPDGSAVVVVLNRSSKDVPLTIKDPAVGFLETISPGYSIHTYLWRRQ

The target in the assay is Lysosomal acid glucosylceramidase (Homo sapiens) (UniProt P04062). Nature of the assay: Glucocerebrosidase-p2 (AID 348). To be noted: purified GBA, blue fluorogenic substrate, 40 min. Summed up:
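Compounds titrated from 0.6 nM upwards against 0.2 nM enzyme in pH 5.9 citric acid/KH2PO4, taurocholate, tween-20; blue fluorogenic substrate 80 uM, 40 min room temperature, stopped and read Ex 365/Em 440 for AC50.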
As to `Cc1noc(C)c1C(=O)N1CCC2(CC1)CN(c1cccc(-c3ccccc3)c1)C2`, the Potency is more than 11.4 µM.
Take `O=C1c2ccccc2[C@@H]([C@@H]2c3ccccc3C(=O)c3cc(Br)ccc32)c2ccc(Br)cc21`: the Potency was more than 11.4 µM.
`O=C(O)c1ccccc1-c1ccccc1C(=O)c1ccccc1`: the Potency was more than 11.4 µM.
For `N[C@@H](CSCc1ccccc1)C(=O)O` the value was more than 11.4 µM.
As for `O=C1c2ccccc2C(=O)c2c(Nc3cc4c5c(ccc6c7ccc8c9c(cc(Nc%10cccc%11c%10C(=O)c%10ccccc%10C%11=O)c(c3c56)c97)-c3ccccc3C8=O)C(=O)c3ccccc3-4)cccc21`, the figure is more than 11.4 µM; as for `O=S(=O)(O)c1ccc(NN(c2c(O)ccc3ccccc23)S(=O)(=O)O)cc1`, more than 11.4 µM.
As for `O=S(=O)(O)c1ccc(-c2nnc(-c3ccccn3)nc2-c2ccc(S(=O)(=O)O)o2)o1`, the Potency was more than 11.4 µM.
With `COc1ccc(C(=O)N2CCC3(CC2)CN(c2ccccc2)C3)cc1`, the Potency was more than 11.4 µM.
As for `C[C@@H]1CCCC(CC(=O)O)(CC(=O)O)C1`, the figure is more than 11.4 µM; as for `CN(C)c1ccc(C(c2ccc(N(C)C)cc2)c2ccc([N+](=O)[O-])cc2)cc1`, more than 11.4 µM.
For `O=C(O)C1C(C(=O)O)C(C(=O)O)C1C(=O)O` (stereo not drawn) the value was more than 11.4 µM; for `Nc1nc(C(=O)O)c(N=Nc2ccccc2)c(=O)[nH]1`, more than 11.4 µM; for `S=c1nc(-c2nc(=S)[nH]c3c2CCCCCCCCCC3)c2c([nH]1)CCCCCCCCCC2`, more than 11.4 µM.
